Measurements published in the supplement of paper PMC13380429.

System: Vero E6 infected with SARS-CoV-2
Assay: inhibition of SARS-CoV-2 cytopathic effect; higher = more antiviral protection, active = above 15
Conditions: 48 h

Measured: inhibition of SARS-CoV-2 cytopathic effect

C=CC(=O)Nc1cc(Nc2nccc(-c3c[nH]c4ccccc34)n2)c(OC)cc1N(C)CCN(C)C
inactive: 1 nM -3.07% | 8.33 nM -6.83% | 100 nM -10.5% | 833.33 nM -13.9% | 10000 nM -12.3%

COc1ccc2c(c1)C(C(=O)N(Cc1ccc(N(C)C)cc1)c1ccc(C(C)C)cc1)CCC2 (stereo not given)
inactive: 1 nM -2.02% | 8.33 nM 0.34% | 100 nM 3.26% | 833.33 nM 1.87% | 10000 nM -3.29%

CCN(CC)CCCCN1c2ccccc2Oc2ccc(Cl)cc21
inactive: 1 nM 0.59% | 8.33 nM -2.15% | 100 nM -2.29% | 833.33 nM -3.45%
active: 10000 nM 40.9%

CCC(=O)N1CCOc2c(cc(-c3ccc(OC)c(OC)c3)cc2OC[C@H]2CCCN(C)C2)C1
inactive: 1 nM 1.79% | 8.33 nM 8.72% | 100 nM 0.95% | 833.33 nM 1.75% | 10000 nM 0.51%

CCN(CC)CCOc1ccc(Nc2ncc3cc(-c4c(Cl)cccc4Cl)c(=O)n(C)c3n2)cc1
inactive: 1 nM -0.79% | 8.33 nM -0.21% | 100 nM -2.93% | 833.33 nM -9.61% | 10000 nM -31.3%

CCCCCCCC/C=C\CCCCCCCC(=O)NCc1ccc(O)c(OC)c1 [olvanil]
inactive: 1 nM 1.88% | 8.33 nM -0.08% | 100 nM 4.43% | 833.33 nM 1.07% | 10000 nM 2.19%

O=c1[nH]c2ccccc2n1C1CCN(CCCC(c2ccc(F)cc2)c2ccc(F)cc2)CC1 [pimozide]
inactive: 1 nM 0.44% | 8.33 nM 1.6% | 100 nM 0.1% | 833.33 nM -0.58% | 10000 nM -5.7%

Cc1ccccc1C(=O)c1ccc(Nc2ccc(Br)cc2N)cc1Cl
inactive: 1 nM 1.98% | 8.33 nM 1.13% | 100 nM -4.39% | 833.33 nM -0.22% | 10000 nM 3.01%

CCN(CC)C(=O)N[C@H]1C=C2c3cccc4[nH]cc(c34)C[C@H]2N(C)C1 [lisuride]
inactive: 1 nM -0.02% | 8.33 nM 2.67% | 100 nM 0.39% | 833.33 nM 7.27% | 10000 nM -0.37%

CC(=O)c1cc([N+](=O)[O-])c(Sc2ccc(F)cc2F)s1
active: 10000 nM 19.6%
inactive: 1 nM -0.55% | 8.33 nM 1.74% | 100 nM 0.23% | 833.33 nM -0.14%

CN1CCN(C2CCN(C(=O)Nc3cc(Oc4ccc(NC(=O)C5(C(=O)Nc6ccc(F)cc6)CC5)c(F)c4)ccn3)CC2)CC1 [golvatinib]
active: 10000 nM 40.8%
inactive: 1 nM 0.88% | 8.33 nM 0.74% | 100 nM 2.78% | 833.33 nM 5.87%

O=C1C[C@@H]2OCC=C3CN4CC[C@]56c7ccccc7N1[C@H]5[C@H]2[C@H]3C[C@H]46 [strychnine]
inactive: 1 nM -0.53% | 8.33 nM 0.64% | 100 nM 5.93% | 833.33 nM 3.93% | 10000 nM 1.26%

CNC(=O)N(C)N=O [nitrosodimethylurea]
inactive: 1 nM -0.7% | 8.33 nM -0.84% | 100 nM -4.76% | 833.33 nM 1.42% | 10000 nM -2.36%

CC1(C)CNc2cc(NC(=O)c3cccnc3NCc3ccncc3)ccc21 [motesanib]
inactive: 1 nM -2.26% | 8.33 nM -1.53% | 100 nM -1.67% | 833.33 nM 1.7% | 10000 nM 1.82%

O=C(CCCCC(=O)Nc1c(I)cc(I)c(C(=O)O)c1I)Nc1c(I)cc(I)c(C(=O)O)c1I [iodipamide]
inactive: 1 nM -2.81% | 8.33 nM -3.21% | 100 nM -1.82% | 833.33 nM -3.34% | 10000 nM 0.05%

COc1cc(O)c(C(=O)c2ccccc2)cc1S(=O)(=O)O [sulisobenzone]
inactive: 1 nM 1.82% | 8.33 nM 1.76% | 100 nM -0.05% | 833.33 nM -2.93% | 10000 nM 1.98%

CC(=O)Oc1cc2c(s1)CCN(C(C(=O)C1CC1)c1ccccc1F)C2 (stereo not given) [prasugrel]
inactive: 1 nM 2.32% | 8.33 nM 1.62% | 100 nM 0.43% | 833.33 nM 2.1% | 10000 nM -0.82%

CCCN(CC1CC1)c1nc(C)nc(Nc2c(Cl)cc(Cl)cc2Cl)c1Cl
inactive: 1 nM 4.5% | 8.33 nM 2.92% | 100 nM 1.63% | 833.33 nM 0.09% | 10000 nM 1.2%

C[C@H](N[C@@H](CCc1ccccc1)C(=O)O)C(=O)N1Cc2ccccc2C[C@H]1C(=O)O [quinaprilat]
inactive: 1 nM -0.56% | 8.33 nM -0.93% | 100 nM -1.42% | 833.33 nM -0.25% | 10000 nM 0.11%

C[C@]12CC[C@H](O)CC1=CC[C@@H]1[C@@H]2CC[C@]2(C)C(n3cnc4ccccc43)=CC[C@@H]12 [galeterone]
inactive: 1 nM -0.79% | 8.33 nM 0.99% | 100 nM 0.05% | 833.33 nM -5.02% | 10000 nM -6.94%

N[C@@H](CSC(c1ccccc1)(c1ccccc1)c1ccccc1)C(=O)O [S-trityl-L-cysteine]
inactive: 1 nM -0.89% | 8.33 nM -0.64% | 100 nM -2.17% | 833.33 nM -0.68% | 10000 nM -1.72%

CC(CN1c2ccccc2Sc2ccccc21)N(C)C (stereo not given) [promethazine]
inactive: 1 nM -0.13% | 8.33 nM -0.16% | 100 nM -1.28% | 833.33 nM 0.5% | 10000 nM 3.03%

CCOC(=O)N1CCC(=C2c3ccc(Cl)cc3CCc3cccnc32)CC1 [loratadine]
inactive: 1 nM 1.77% | 8.33 nM 0.5% | 100 nM 0.11% | 833.33 nM -0.88% | 10000 nM -4.61%

FC(F)(F)c1ccc(N2CCNCC2)nc1Cl
inactive: 1 nM 1.34% | 8.33 nM -0.28% | 100 nM 0.72% | 833.33 nM 1.94% | 10000 nM -3.98%

CC(C)n1nnc2cc(C(=O)O)ccc21
inactive: 1 nM 2.69% | 8.33 nM 0.35% | 100 nM -0.23% | 833.33 nM -0.38% | 10000 nM -1.63%

CC1(C)CCC(C)(C)c2cc(Cn3cccn3)c(/C=C/c3ccc(C(=O)O)cc3)cc21 [palovarotene]
inactive: 1 nM 3.77% | 8.33 nM 1.22% | 100 nM 1.2% | 833.33 nM 0.58% | 10000 nM 2.48%

O=P1(NCCCl)OCCCN1CCCl (stereo not given) [ifosfamide]
inactive: 1 nM 0.24% | 8.33 nM -2.31% | 100 nM 0.48% | 833.33 nM 0.22% | 10000 nM -0.05%

CC(=O)[C@]1(O)Cc2c(O)c3c(c(O)c2[C@@H](O[C@H]2C[C@H](N)[C@H](O)[C@H](C)O2)C1)C(=O)c1ccccc1C3=O [idarubicin]
inactive: 1 nM -0.73% | 8.33 nM 1.96% | 100 nM -0.94% | 833.33 nM -13.1% | 10000 nM -6.65%

C[C@H]1CN(C[C@H](Cc2ccccc2)C(=O)NCC(=O)O)CC[C@@]1(C)c1cccc(O)c1 [alvimopan]
inactive: 1 nM 1.74% | 8.33 nM 3.07% | 100 nM 3.04% | 833.33 nM -0.26% | 10000 nM 2.12%

CC(C)(C(=O)NCC(F)(F)C(F)(F)F)C(=O)N[C@@H]1C(=O)Nc2ccccc2-c2ccccc21
inactive: 1 nM -4.06% | 8.33 nM -4.36% | 100 nM -4.95% | 833.33 nM -5.35% | 10000 nM -3.87%

CN1CCCC(CN2c3ccccc3Sc3ccccc32)C1 (stereo not given) [mepazine]
inactive: 1 nM -2.3% | 8.33 nM 3.28% | 100 nM 3.56% | 833.33 nM -2.75% | 10000 nM 5.75%

COC1=C2C[C@@H](C)C[C@H](OC)[C@H](O)[C@@H](C)/C=C(\C)[C@H](OC(N)=O)[C@@H](OC)/C=C\C=C(/C)C(=O)NC(=CC1=O)C2=O [geldanamycin]
inactive: 1 nM 1.08% | 8.33 nM 2.06% | 100 nM 0.35% | 833.33 nM -3.32% | 10000 nM -4.4%

CCc1cc(/C(C)=N/OCc2ccc(C3CCCCC3)c(C(F)(F)F)c2)ccc1CN1CC(C(=O)O)C1 [siponimod]
inactive: 1 nM -0.21% | 8.33 nM -1.67% | 100 nM -0.01% | 833.33 nM -0.18% | 10000 nM 1.37%

CN(C)C(=N)NC(=N)N [metformin]
inactive: 1 nM 0.25% | 8.33 nM 1.14% | 100 nM 2.76% | 833.33 nM 1.97% | 10000 nM 5.07%

COc1[nH]c2ccc(F)cc2c1C(=O)OCC1CCN(CCNS(C)(=O)=O)CC1
inactive: 1 nM 2% | 8.33 nM 2.46% | 100 nM 0.98% | 833.33 nM 0.39% | 10000 nM 1.56%

CC(C)C[C@H](NC(=O)[C@@H](Cc1c[nH]c2ccccc12)NC(=O)[C@H](Cc1ccc(O)cc1)NC(=O)[C@H](CO)NC(=O)[C@H](Cc1c[nH]c2ccccc12)NC(=O)[C@H](Cc1c[nH]cn1)NC(=O)[C@@H]1CCC(=O)N1)C(=O)N[C@@H](CCCNC(=N)N)C(=O)N1CCC[C@H]1C(=O)NCC(N)=O [triptorelin]
inactive: 1 nM -0.4% | 8.33 nM 2.79% | 100 nM 1.66% | 833.33 nM 2.17% | 10000 nM 0.84%

CCCCCCCC/C=C/C(=O)O [trans-2-undecenoic-acid]
inactive: 1 nM 0.16% | 8.33 nM -0.12% | 100 nM 1.42% | 833.33 nM 1.97% | 10000 nM 1.5%

CC(=O)Nc1ccc(S(=O)(=O)c2ccc(NC(C)=O)cc2)cc1 [acedapsone]
inactive: 1 nM -1.54% | 8.33 nM -3.01% | 100 nM -3.82% | 833.33 nM -1.51% | 10000 nM 5.34%
